Data reported in PubChem BioAssay (EPA / NIEHS).
Inconclusive results are not listed. The source made the active and inactive calls. How the source made its calls: active means hit-call score of the fitted dose curve at least 0.9, where 1 is the maximum; inconclusive means response in the unintended direction; inactive means score below 0.9.

Tests used:
[1] = ACEA_AR_agonist_AUC_viability: ACEA Biosciences xCELLigence Real-Time Cell Analysis on Androgen Receptor Agonism for Viability (AID 2283775);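 on AC50: viability read 80 hours after compound addition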
Summary of the method: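 Read-out is area under the impedance curve at 80 h post-dose in 22Rv1 cells, with DMSO as baseline and signal loss taken as reduced viability. Compounds ran in duplicate from 100 uM final.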

[2] = ACEA_AR_antagonist_AUC_viability: ACEA Biosciences xCELLigence Real-Time Cell Analysis on Androgen Receptor Antagonism for Viability (AID 2283776);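 further: area under impedance growth curve at 80 h after dosing as viability; hits lower the growth signal relative to DMSO meaning cytotoxicity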
Summary of the method: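 22Rv1 human prostate cancer cells were seeded on electrode plates, monitored overnight, then exposed to eight 1:4 dilutions from 100 uM final. Impedance-based growth kinetics at 80 h gave an AUC viability endpoint normalized to DMSO.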

[3] = ACEA_ER_AUC_viability: ACEA Biosciences xCELLigence Real-Time Cell Analysis on Estrogen Receptor Agonism for Viability (AID 2283782);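 further: continuous compound exposure with impedance area under curve over 80 h; hit means loss of impedance signal meaning reduced cell growth or viability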
Summary of the method: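 T47D cells preconditioned in phenol red-free RPMI with charcoal-stripped FBS, then dosed with 8-point 1:4 series from 100 uM (up to 0.5% DMSO). Impedance monitored up to ~80 h; area-under-curve loss versus DMSO taken as viability.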

[4] = system: chicken Androgen Receptor (AR), gene 422165; test: ATG_chAR_XSP1: Attagene TRANS-FACTORIAL Multi-Species (XSP1) HepG2 Assay for chicken Androgen Receptor (AR) (AID 2283768)
Summary of the method: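 HepG2 cells transiently transfected with multiplexed GAL4-UAS reporter units expressing chimeric chicken AR-Gal4; 3 nM 6-alpha-fluorotestosterone for partial AR stimulation; 24 h after dosing, reporter mRNA by RT-PCR and capillary electrophoresis, gain-of-signal versus DMSO.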

[5] = system: zebrafish Androgen Receptor (AR), gene 100005148; test: ATG_zfAR_XSP1: Attagene TRANS-FACTORIAL Multi-Species (XSP1) HepG2 Assay for zebrafish Androgen Receptor (AR) (AID 2283771)
Summary of the method: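 HepG2 cells were transiently transfected with a zebrafish AR-GAL4 reporter system and partially stimulated with 3 nM 6-alpha-fluorotestosterone. Reporter mRNA was measured after 24 h dosing by RT-PCR with capillary electrophoresis, and gain-of-signal was fitted relative to DMSO.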

[6] = target: zebrafish Estrogen Receptor (ESR1), esr1 (gene 259252) (UniProt P57717); test: ATG_zfER1_XSP1: Attagene TRANS-FACTORIAL Multi-Species (XSP1) HepG2 Assay for zebrafish Estrogen Receptor (ESR1) (AID 2283772)
Chain of zebrafish Estrogen Receptor (ESR1), esr1 (gene 259252) (P57717 whole entry, looked up, the tested form may be a part): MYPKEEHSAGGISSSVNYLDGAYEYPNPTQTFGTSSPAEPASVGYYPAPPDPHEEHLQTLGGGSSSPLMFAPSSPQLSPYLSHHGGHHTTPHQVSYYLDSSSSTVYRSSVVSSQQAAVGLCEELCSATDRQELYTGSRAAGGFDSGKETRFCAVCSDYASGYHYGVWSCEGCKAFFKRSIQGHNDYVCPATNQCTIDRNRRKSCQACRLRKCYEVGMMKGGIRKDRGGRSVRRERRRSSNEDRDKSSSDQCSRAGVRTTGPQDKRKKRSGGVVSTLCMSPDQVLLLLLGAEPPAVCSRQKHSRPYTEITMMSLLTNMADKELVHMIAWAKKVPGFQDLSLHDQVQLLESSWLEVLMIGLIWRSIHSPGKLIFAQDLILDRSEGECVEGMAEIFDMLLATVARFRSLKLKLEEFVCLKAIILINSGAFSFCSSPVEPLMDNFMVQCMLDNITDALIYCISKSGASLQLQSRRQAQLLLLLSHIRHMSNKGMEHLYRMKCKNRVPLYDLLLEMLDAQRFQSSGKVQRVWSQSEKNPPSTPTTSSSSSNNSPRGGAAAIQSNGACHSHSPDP
Summary of the method: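 Trans-activation readout: transfected zebrafish ER-Gal4 drives a UAS reporter in human HepG2 liver cells. After 24 h compound exposure (medium containing 3 nM 6-alpha-fluorotestosterone), induced reporter transcripts were quantified by RT-PCR with capillary electrophoresis, relative to DMSO.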

[7] = system: zebrafish Estrogen Receptor (ESR2B), gene 317733; test: ATG_zfER2b_XSP1: Attagene TRANS-FACTORIAL Multi-Species (XSP1) HepG2 Assay for zebrafish Estrogen Receptor (ESR2B) (AID 2283773)
Summary of the method: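 HepG2 cells transiently transfected with GAL4-UAS reporter units for chimeric zebrafish ER2b-Gal4, with 3 nM 6-alpha-fluorotestosterone present; reporter mRNA measured 24 h after dosing by RT-PCR and capillary electrophoresis, gain versus DMSO.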

[8] = system: frog Estrogen Receptor (ESR2), gene 100174814; test: ATG_frER2_XSP1: Attagene TRANS-FACTORIAL Multi-Species (XSP1) HepG2 Assay for frog Estrogen Receptor (ESR2) (AID 2283774)
Summary of the method: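 HepG2 cells transiently transfected with GAL4-UAS reporter units expressing chimeric frog ER-Gal4; 3 nM 6-alpha-fluorotestosterone present. After 24 h dosing, reporter mRNA quantified by RT-PCR and capillary electrophoresis; gain-of-signal fitted relative to DMSO.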

[9] = system: frog Estrogen Receptor (ESR1), gene 398734; test: ATG_frER1_XSP1: Attagene TRANS-FACTORIAL Multi-Species (XSP1) HepG2 Assay for frog Estrogen Receptor (ESR1) (AID 2283777)
Summary of the method: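 HepG2 cells transiently transfected with frog ER–GAL4 chimera and GAL4-UAS reporter, with 3 nM 6-alpha-fluorotestosterone present; 24 h dosing, reporter mRNA quantified by RT-PCR and capillary electrophoresis, gain of signal versus DMSO.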

[10] = system: zebrafish Estrogen Receptor (ESR2A), gene 317734; test: ATG_zfER2a_XSP1: Attagene TRANS-FACTORIAL Multi-Species (XSP1) HepG2 Assay for zebrafish Estrogen Receptor (ESR2A) (AID 2283778)
Summary of the method: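 HepG2 cells transiently transfected with GAL4-UAS reporter units driven by a zebrafish ESR2A–Gal4 chimera; 24 h compound exposure with 3 nM 6-alpha-fluorotestosterone present. Reporter mRNA measured by RT-PCR with fluorescent capillary electrophoresis, fitted positive versus DMSO.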

[11] = target: chicken Estrogen Receptor (ESR1), ESR1 (gene 396099) (UniProt P06212); test: ATG_chERa_XSP1: Attagene TRANS-FACTORIAL Multi-Species (XSP1) HepG2 Assay for chicken Estrogen Receptor (ESR1) (AID 2283779)
Chain of chicken Estrogen Receptor (ESR1), ESR1 (gene 396099) (P06212 whole entry, looked up, the tested form may be a part): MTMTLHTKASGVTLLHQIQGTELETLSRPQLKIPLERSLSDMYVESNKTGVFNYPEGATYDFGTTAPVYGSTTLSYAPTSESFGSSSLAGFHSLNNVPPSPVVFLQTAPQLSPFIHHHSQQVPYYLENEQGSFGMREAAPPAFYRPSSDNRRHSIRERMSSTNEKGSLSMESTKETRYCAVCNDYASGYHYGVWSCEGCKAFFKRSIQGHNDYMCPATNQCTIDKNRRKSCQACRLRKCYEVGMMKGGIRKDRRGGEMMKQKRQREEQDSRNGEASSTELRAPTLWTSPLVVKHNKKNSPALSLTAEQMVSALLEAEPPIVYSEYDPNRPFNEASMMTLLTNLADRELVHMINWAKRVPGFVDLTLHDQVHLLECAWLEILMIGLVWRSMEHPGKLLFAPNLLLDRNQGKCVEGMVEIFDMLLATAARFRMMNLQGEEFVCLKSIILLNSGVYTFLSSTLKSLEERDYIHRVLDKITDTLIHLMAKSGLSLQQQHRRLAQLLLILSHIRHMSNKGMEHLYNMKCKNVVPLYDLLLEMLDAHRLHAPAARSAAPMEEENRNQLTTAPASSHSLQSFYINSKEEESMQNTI
Summary of the method: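 HepG2 cells transiently transfected with GAL4-UAS reporter units for chimeric chicken ERα-Gal4, dosed 24 h with 3 nM 6-alpha-fluorotestosterone present. Reporter mRNA by RT-PCR and capillary electrophoresis; gain-of-signal fit versus DMSO.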

[12] = target: Estrogen receptor (Homo sapiens) (UniProt P03372); test: ATG_hERa_XSP1: Attagene TRANS-FACTORIAL Multi-Species (XSP1) HepG2 Assay for human Estrogen Receptor (ESR1) (AID 2283780)
Chain of Estrogen receptor (Homo sapiens) (P03372 whole entry, looked up, the tested form may be a part): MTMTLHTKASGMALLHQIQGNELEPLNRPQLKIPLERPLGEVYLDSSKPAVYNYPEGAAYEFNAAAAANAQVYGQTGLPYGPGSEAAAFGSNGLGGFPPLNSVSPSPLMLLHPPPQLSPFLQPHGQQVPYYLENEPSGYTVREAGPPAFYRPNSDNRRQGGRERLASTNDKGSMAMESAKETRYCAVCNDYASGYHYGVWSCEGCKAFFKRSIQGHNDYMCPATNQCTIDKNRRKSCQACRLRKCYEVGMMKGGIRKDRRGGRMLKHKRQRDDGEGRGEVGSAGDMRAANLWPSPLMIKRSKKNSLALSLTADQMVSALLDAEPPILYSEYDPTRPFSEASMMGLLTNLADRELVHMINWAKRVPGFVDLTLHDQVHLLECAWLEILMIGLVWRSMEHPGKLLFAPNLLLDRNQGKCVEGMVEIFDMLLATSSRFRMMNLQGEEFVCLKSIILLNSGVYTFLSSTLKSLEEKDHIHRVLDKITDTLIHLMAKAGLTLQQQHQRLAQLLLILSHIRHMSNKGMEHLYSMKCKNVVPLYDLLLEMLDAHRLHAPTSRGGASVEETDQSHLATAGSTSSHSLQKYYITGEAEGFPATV
Summary of the method: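 HepG2 cells transiently transfected with GAL4-UAS reporter units and chimeric NR-Gal4 constructs; 24 h after dosing, reporter mRNA quantified by RT-PCR and capillary electrophoresis. Medium contained 3 nM 6-alpha-fluorotestosterone; activity fitted as gain-of-signal versus DMSO.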

[13] = system: turtle Estrogen Receptor (ESR1), gene 101933533; test: ATG_trERa_XSP1: Attagene TRANS-FACTORIAL Multi-Species (XSP1) HepG2 Assay for turtle Estrogen Receptor (ESR1) (AID 2283781)
Summary of the method: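 Turtle ERa as a GAL4 chimera in transiently transfected HepG2 cells; reporter mRNA quantified 24 h after dosing by RT-PCR and capillary electrophoresis. 3 nM 6-alpha-fluorotestosterone present; gain of signal versus DMSO.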

[14] = system: turtle Androgen Receptor (AR), gene 101947425; test: ATG_trAR_XSP1: Attagene TRANS-FACTORIAL Multi-Species (XSP1) HepG2 Assay for turtle Androgen Receptor (AR) (AID 2283786)
Summary of the method: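 HepG2 cells transiently transfected with a turtle AR–GAL4 chimera and GAL4-UAS reporter, co-treated with 3 nM 6-alpha-fluorotestosterone for partial stimulation. Reporter mRNA is quantified at 24 h by RT-PCR and capillary electrophoresis, gain-of-signal versus DMSO.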

[15] = target: Estrogen receptor beta (Homo sapiens) (UniProt Q92731); test: ATG_hERb_XSP1: Attagene TRANS-FACTORIAL Multi-Species (XSP1) HepG2 Assay for human Estrogen Receptor (ESR2) (AID 2283788)
Chain of Estrogen receptor beta (Homo sapiens) (Q92731 whole entry, looked up, the tested form may be a part): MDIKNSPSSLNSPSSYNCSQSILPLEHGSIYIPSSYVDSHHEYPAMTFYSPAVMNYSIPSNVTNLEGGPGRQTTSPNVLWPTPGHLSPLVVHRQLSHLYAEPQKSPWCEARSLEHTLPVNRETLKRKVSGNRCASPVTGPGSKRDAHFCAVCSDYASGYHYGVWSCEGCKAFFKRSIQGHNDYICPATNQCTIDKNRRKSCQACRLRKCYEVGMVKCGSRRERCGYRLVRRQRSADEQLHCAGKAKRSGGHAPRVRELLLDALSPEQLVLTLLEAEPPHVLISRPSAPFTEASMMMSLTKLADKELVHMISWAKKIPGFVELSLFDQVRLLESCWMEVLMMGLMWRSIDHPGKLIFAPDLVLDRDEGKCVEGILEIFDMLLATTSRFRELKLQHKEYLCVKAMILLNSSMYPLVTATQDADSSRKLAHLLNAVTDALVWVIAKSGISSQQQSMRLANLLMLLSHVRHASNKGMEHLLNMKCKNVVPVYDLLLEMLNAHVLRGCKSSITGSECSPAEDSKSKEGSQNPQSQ
Summary of the method: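 HepG2 cells transiently transfected with GAL4-UAS multiplexed reporter units, 3 nM 6-alpha-fluorotestosterone present; 24 h exposure. Reporter mRNA measured by RT-PCR, fluorescent labelling and capillary electrophoresis; gain of signal fitted against DMSO.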

[16] = STM_H9_NormalizedViability: Cytotoxicity Assessment at 120 hours in the Stemina devTOX quickPredict H9 human embryonic stem cell (hESC)-based Assay (AID 2283784)
Summary of the method: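 Undifferentiated H9 hESCs kept pluripotent were exposed to compound, with media and chemical replaced every 24h. CellTiter-Fluor protease-substrate fluorescence was background-corrected and normalized per plate to the 0.1% DMSO vehicle; signal loss indicates reduced viability.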

Measured: AC50

c1ccc(C2CO2)cc1 (stereo unspecified)
inactive: [1] | [2]

CC(O)CCO (stereo unspecified)
inactive: [1] | [2] | [3]

[O-][Cl+]O
inactive: [1] | [2]

CCCCCOC(=O)c1ccccc1C(=O)OCCCCC
active: [7] 40.7 µM | [8] 27.3 µM | [1] 30 µM | [2] 67.9 µM | [11] 27 µM | [12] 24.2 µM | [13] 26.8 µM
not listed: [3] | [16]
inactive: all other assays above

ClC1=C(Cl)[C@]2(Cl)[C@H]3[C@H]([C@@H]4C=C[C@H]3C4)[C@@]1(Cl)C2(Cl)Cl
active: [1] 18.1 µM | [2] 18.1 µM | [3] 74.5 µM

CCCCOC(=O)c1ccccc1C(=O)OCc1ccccc1
active: [6] 26.6 µM | [7] 6.82 µM | [8] 9.27 µM | [1] 50 µM | [2] 24.7 µM | [9] 7.32 µM | [10] 7.24 µM | [11] 7.78 µM | [13] 9.3 µM | [16] 34 µM
inactive: [4]

CCCSC(=O)N(CCC)CCC
inactive: [1] | [2]

[As]#[In]
inactive: [1] | [2]

Nc1cc(Cl)cc(C(=O)O)c1Cl
inactive: [1] | [2] | [3]

CCOC(=O)[C@]1(c2ccccc2)Oc2ccccc2[C@@H]1N
active: [1] 69.4 µM | [2] 65 µM
inactive: [3]

Clc1ccc(C(c2ccc(Cl)cc2)C(Cl)Cl)cc1
active: [7] 7.14 µM | [8] 6.82 µM | [1] 21.3 µM | [2] 18.1 µM | [9] 8.6 µM | [10] 17.8 µM | [11] 10.1 µM | [12] 16.4 µM | [13] 26.4 µM | [3] 26.1 µM
inactive: [6]
